The structures appear in SMILES notation. Compounds without any hit were thinned out: in the full panel of roughly 83,000, 20% have a hit.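 The endpoint reported here, percent growth, reads 100 for growth as untreated, 0 for no net growth and -100 for all cells dead.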 The source made the active and inactive calls. Rule for the calls: active = growth percent below 10; inactive = the rest.

The experiment deals with HL-60(TB) leukemia. The experiment can be described thus: NCI-60 one-dose screen, 48 h (100 = growth as untreated, 0 = no growth, -100 = all killed). The settings on record: 10 µM unless noted.
With `O=C1Nc2ccc(Br)cc2C12Oc1ccccc1C1CC(c3ccc(F)cc3)=NN12` (configuration not stated), the growth was 92.9% (inactive).

As for `O=C1OC(c2ccc(-c3ccccc3)cc2)=C/C1=C/C=C/c1ccccc1`, the growth was 90.5% (inactive).

Turning to `Cc1c(Cl)cccc1C(=O)Nc1nc2c(s1)CN(C(=O)c1ccc(C(F)(F)F)cc1)CC2`, the growth was -21.8% (active).

In the case of `CSc1nc(Nc2cccc(NC(=O)CCl)c2)c(C#N)c(-c2cccc([N+](=O)[O-])c2)n1`, the growth is 30.3% (inactive).

On to `O=C(c1cnn2c1NC(c1ccc(F)cc1)C2)N1CCCCC1` (configuration not stated), for which the growth is 99.7% (inactive).

Regarding `CC(C)CNCC(O)COc1ccc(C(C)(C)c2ccc(OCC(O)CNCC(C)C)cc2)cc1` (configuration not stated), the growth is 26% (inactive).

With `COc1cc(Br)c(-c2nc(-c3ccccc3)c(-c3ccccc3)n2Cc2ccccc2)cc1OC`, the growth was 18.6% (inactive).

Consider `COc1ccc(-c2csc(C3=C(O)CN(C(C)C)C3=N)n2)cc1OC`, for which the growth was 76.4% (inactive).

With `COc1cc(CCC[P+](c2ccccc2)(c2ccccc2)c2ccccc2)cc2c1OCO2`, the growth was 10.3% (inactive).

For the compound `S=c1nc(-c2ccccc2)oc(=NC2CCCCC2)n1C1CCCCC1`, the growth was -36.5% (active).

As for `C=CCn1cc(-c2nc3ccccc3s2)c2cc(-c3ccc4c5c(cccc35)C(=O)N(CCO)C4=O)ccc21`, the growth is 101% (inactive).

In the case of `CCOC(=O)C1=C(C)NC(C)=C(C(=O)OCC)C1c1cc(Br)c(O)c(OC)c1`, the growth was 6.74% (active).

On to `COC(=O)C1OC1c1cc([N+](=O)[O-])ccc1OC` (configuration not stated), for which the growth is 99.1% (inactive).

On to `CC[C@H](CO)Nc1nc(NCc2ccccc2)c2ncn(C(C)C)c2n1`, for which the growth was 48.1% (inactive).

Take `O=[N+]([O-])c1ccc(N2CCN=N2)cc1`: the growth was 84.4% (inactive).

In the case of `CS(=O)(=O)c1ccc(-c2cc3c(oc2=O)-c2ccccc2OC3O)cc1` (configuration not stated), the growth was 93.5% (inactive).

On to `COc1ccc(N=C2C(=Nc3ccc(OC)cc3)N(c3ccc(N(C)C)cc3)C(=S)N2c2ccc(OC)cc2)cc1`, for which the growth was 24.6% (inactive).

Consider `O=C(Cn1c2ccccc2c2ccncc21)N/N=C\c1ccc2ccccc2c1`, for which the growth was 40.5% (inactive).

Consider `COc1ccc(-c2ccc(-c3ccc(C(=N)N)cn3)s2)cc1Cl`, for which the growth was -55.3% (active).

In the case of `Cc1ccc(-c2cc3c(cc2O)C2CCCCC2(N2CCOCC2)O3)cc1` (configuration not stated), the growth was 96.1% (inactive).

Turning to `CC(=O)C1=C(O)C=C2Oc3c(C(=O)/C=C/c4cc(C(F)(F)F)cc(C(F)(F)F)c4)c(O)c(C)c(O)c3[C@]2(C)C1=O`, the growth is -35.2% (active).

For `CCN(CC)c1ccc(N2C(=O)/C(=C/c3cccs3)SC2=S)cc1`, the growth is 92.6% (inactive).

The values above are taken from PubChem BioAssay (NCI).
